Laboratory results taken from PMC7862700, “An all-to-all approach to the identification of sequence-specific readers for epigenetic DNA modifications on cytosine”.

Experiments:
Test in all cases: DAPPL (digital affinity profiling via proximity ligation, sequencing); 10 mM Tris-HCl pH 7.5, 50 mM NaCl, 1 mM DTT, 4% glycerol, room temperature, 30 min; GST-TFs on glutathione beads, 16-mer random dsDNA library, 0.1% formaldehyde crosslink after washing; high values mean tight binding
Conditions in all cases: protein: recombinant; tags: N-terminal GST; dsDNA, one strand shown
[1] = biological target: T1, GABPA (Homo sapiens, UniProt Q06546 1-454)
T1 sequence: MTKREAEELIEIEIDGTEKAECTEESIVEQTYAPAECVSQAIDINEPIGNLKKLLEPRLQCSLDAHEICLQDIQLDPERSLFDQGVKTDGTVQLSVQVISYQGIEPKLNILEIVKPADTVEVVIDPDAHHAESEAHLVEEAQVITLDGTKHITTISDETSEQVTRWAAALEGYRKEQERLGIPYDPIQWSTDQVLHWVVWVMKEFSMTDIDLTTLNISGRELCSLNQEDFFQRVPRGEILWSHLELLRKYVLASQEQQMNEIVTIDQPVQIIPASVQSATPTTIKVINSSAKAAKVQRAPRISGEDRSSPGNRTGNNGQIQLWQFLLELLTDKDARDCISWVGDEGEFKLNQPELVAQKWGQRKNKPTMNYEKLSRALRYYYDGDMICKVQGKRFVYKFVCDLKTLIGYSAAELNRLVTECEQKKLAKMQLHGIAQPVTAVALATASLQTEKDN
In short: (§1)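 A tag-only sample was pooled with DNA-barcoded human transcription factors that had been expressed in yeast as GST fusions and captured on glutathione beads. The pools were incubated for 30 min at room temperature with 200 nmole of a random double-stranded 16-mer DNA library in Tris/NaCl/DTT/glycerol buffer, then washed, crosslinked with 0.1% formaldehyde, proximity-ligated (BsaI/T4 ligase, 1 h, 37 °C), PCR-amplified and sequenced on an Illumina NextSeq500. Binding signal is each hexamer's read frequency for a factor divided by its frequency for the tag-only sample.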

[2] = biological target: T2, ERG (Homo sapiens, UniProt P11308 1-479)
T2 sequence: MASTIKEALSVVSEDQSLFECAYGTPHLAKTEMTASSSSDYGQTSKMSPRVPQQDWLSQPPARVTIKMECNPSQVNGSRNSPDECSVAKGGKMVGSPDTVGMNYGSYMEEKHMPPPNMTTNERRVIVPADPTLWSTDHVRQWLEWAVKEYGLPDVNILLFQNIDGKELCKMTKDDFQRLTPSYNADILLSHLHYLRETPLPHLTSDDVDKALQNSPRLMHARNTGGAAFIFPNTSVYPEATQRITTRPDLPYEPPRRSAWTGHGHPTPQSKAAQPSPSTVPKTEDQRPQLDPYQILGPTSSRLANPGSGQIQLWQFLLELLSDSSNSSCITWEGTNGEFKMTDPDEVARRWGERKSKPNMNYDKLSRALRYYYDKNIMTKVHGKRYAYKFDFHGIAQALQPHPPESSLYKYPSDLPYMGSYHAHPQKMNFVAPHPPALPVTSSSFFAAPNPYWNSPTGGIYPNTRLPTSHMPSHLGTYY
In short: as §1

[3] = biological target: ELF1 (Homo sapiens, UniProt P32519 1-619)
Chain of ELF1 (P32519 whole entry): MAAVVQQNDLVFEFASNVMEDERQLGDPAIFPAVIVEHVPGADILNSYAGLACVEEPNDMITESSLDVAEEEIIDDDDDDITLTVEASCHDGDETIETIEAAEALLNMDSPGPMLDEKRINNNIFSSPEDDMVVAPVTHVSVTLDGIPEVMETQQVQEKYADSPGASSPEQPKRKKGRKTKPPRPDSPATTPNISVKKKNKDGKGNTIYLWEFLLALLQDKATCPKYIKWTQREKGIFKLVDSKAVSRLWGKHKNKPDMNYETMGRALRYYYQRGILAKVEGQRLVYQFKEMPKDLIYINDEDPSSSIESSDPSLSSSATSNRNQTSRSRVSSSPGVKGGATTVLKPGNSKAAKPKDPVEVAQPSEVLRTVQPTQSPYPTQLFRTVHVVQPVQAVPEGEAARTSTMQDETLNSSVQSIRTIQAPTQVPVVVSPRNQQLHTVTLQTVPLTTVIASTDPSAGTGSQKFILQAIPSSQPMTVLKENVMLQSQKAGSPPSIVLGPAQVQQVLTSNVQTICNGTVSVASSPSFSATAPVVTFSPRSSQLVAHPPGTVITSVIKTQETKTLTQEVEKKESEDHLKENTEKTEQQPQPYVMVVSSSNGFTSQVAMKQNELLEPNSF
In short: as §1

[4] = biological target: SPI1 (Homo sapiens, UniProt P17947 1-270)
In short: as §1

[5] = biological target: SPIB (Homo sapiens, UniProt Q01892 1-262)
Chain of SPIB (Q01892 whole entry): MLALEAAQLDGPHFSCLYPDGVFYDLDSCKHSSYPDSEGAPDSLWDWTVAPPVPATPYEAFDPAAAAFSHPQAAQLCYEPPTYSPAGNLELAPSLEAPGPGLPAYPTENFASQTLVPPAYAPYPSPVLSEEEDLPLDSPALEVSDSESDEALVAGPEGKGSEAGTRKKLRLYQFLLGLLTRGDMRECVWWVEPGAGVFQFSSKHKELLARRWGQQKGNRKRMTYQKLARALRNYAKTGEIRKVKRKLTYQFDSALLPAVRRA
In short: as §1

[6] = biological target: T3, ELK3 (Homo sapiens, UniProt P41970 1-407)
T3 sequence: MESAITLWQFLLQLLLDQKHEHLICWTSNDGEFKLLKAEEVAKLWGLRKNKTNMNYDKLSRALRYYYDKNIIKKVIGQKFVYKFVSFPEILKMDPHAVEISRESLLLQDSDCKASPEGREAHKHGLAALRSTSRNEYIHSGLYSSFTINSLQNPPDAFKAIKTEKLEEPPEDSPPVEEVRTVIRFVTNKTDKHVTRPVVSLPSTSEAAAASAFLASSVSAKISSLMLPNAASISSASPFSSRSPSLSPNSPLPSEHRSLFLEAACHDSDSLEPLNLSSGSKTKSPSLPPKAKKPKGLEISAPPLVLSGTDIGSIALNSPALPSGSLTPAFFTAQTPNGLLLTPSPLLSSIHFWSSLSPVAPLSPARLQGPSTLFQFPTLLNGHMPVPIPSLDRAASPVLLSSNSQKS
In short: as §1

[7] = biological target: T4, FEV (Homo sapiens, UniProt Q99581 1-238)
T4 sequence: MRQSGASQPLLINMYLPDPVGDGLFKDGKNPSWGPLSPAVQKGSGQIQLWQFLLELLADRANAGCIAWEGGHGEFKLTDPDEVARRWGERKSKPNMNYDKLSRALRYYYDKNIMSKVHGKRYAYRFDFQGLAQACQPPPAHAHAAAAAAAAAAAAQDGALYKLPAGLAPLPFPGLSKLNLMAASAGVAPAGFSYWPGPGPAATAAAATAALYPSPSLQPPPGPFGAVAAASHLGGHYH
In short: as §1

[8] = biological target: T5, SPIC (Homo sapiens, UniProt Q8N5J4 1-248)
T5 sequence: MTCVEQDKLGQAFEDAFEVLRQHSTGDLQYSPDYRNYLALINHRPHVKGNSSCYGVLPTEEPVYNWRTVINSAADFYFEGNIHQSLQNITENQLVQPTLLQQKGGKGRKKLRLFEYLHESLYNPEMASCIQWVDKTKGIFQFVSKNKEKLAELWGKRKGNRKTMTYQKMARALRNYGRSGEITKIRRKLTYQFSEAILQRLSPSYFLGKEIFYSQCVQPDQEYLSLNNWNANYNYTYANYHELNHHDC
In short: as §1

[9] = biological target: ELF4 (Homo sapiens, UniProt Q99607 1-663)
Chain of ELF4 (Q99607 whole entry): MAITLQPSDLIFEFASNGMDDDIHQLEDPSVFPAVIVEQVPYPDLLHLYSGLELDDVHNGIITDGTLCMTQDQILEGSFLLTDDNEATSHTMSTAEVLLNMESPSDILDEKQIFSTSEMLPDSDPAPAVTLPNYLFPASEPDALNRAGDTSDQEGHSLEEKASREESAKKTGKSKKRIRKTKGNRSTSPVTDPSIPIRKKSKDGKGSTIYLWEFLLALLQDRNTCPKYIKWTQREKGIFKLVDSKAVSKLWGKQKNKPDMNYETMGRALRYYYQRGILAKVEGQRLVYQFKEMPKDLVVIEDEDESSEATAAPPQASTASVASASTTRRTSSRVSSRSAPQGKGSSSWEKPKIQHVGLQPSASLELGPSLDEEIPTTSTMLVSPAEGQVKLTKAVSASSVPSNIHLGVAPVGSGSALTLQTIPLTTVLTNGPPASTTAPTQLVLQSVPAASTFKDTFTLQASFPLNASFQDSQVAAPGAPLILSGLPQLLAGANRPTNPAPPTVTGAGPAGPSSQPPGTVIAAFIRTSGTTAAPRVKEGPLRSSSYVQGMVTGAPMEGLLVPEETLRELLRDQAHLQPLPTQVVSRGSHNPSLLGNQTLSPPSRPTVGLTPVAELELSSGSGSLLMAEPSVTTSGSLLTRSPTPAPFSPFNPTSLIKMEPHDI
In short: as §1

[10] = biological target: T6, ELK4 (Homo sapiens, UniProt P28324-2 1-405)
T6 sequence: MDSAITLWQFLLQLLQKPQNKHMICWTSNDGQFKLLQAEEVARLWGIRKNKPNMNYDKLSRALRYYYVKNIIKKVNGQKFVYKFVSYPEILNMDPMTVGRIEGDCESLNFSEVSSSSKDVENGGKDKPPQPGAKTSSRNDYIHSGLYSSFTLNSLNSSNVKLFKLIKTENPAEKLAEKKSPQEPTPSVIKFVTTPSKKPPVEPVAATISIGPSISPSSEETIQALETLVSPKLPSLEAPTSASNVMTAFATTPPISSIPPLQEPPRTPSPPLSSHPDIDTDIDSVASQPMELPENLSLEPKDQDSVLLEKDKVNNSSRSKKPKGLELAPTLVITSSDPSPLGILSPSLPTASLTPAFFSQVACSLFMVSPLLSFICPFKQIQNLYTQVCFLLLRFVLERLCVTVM
In short: as §1

[11] = biological target: T7, ELF3 (Homo sapiens, UniProt P78545 1-371)
T7 sequence: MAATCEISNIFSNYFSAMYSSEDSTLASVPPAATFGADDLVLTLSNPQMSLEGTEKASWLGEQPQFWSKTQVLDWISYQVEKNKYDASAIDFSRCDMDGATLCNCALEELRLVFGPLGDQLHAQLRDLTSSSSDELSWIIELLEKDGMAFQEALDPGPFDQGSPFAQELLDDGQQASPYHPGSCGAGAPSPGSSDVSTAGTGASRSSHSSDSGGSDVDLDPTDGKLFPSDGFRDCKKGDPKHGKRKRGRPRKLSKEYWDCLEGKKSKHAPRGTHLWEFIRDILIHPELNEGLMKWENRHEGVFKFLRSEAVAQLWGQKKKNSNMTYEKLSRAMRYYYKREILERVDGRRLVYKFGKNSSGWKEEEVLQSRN
In short: as §1

[12] = biological target: T8, ETS2 (Homo sapiens, UniProt P15036 1-469)
T8 sequence: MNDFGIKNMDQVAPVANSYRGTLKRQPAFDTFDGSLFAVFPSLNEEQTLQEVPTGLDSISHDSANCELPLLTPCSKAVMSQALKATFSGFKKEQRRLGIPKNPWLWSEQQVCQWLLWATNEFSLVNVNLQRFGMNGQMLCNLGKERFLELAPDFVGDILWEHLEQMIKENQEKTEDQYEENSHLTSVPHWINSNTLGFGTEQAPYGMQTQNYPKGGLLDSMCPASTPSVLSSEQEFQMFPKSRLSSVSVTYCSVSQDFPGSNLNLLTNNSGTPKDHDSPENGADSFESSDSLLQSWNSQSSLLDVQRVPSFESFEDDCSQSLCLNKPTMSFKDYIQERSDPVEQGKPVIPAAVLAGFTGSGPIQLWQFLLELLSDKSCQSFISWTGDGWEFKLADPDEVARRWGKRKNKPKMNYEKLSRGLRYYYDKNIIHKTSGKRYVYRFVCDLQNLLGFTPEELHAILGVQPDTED
In short: as §1

[13] = biological target: T9, ETV7 (Homo sapiens, UniProt Q9Y603 1-341)
T9 sequence: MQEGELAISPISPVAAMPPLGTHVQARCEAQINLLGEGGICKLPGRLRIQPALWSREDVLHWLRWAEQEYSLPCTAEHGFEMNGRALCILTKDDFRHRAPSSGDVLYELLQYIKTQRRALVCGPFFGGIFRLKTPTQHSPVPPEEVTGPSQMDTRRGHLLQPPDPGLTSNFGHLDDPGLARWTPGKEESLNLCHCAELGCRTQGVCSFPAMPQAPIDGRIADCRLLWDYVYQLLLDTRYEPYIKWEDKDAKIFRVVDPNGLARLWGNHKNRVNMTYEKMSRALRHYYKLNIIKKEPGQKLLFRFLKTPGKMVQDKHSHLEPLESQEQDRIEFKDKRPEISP
In short: as §1

[14] = biological target: ETV6 (Homo sapiens, UniProt P41212 1-452)
Chain of ETV6 (P41212 whole entry): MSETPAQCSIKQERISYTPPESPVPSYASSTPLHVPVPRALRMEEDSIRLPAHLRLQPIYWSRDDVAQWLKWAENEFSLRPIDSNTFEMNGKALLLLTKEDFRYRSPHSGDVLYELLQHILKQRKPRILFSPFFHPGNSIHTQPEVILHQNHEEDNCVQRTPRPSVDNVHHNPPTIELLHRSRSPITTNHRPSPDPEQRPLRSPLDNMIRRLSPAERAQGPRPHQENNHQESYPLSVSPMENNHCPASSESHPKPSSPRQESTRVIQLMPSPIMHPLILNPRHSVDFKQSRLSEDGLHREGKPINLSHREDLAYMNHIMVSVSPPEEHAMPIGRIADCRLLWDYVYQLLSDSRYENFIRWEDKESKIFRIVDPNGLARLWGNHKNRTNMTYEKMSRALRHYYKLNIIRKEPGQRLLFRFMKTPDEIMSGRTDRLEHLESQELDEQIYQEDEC
In short: as §1

## GTGGCC
[1]
  binding signal: 1.06 fold enrichment (6-mer frequency, TF over GST control)
[2]
  binding signal: 1.1 fold enrichment (6-mer frequency, TF over GST control)
[3]
  binding signal: 1.05 fold enrichment (6-mer frequency, TF over GST control)
[4]
  binding signal: 1.2 fold enrichment (6-mer frequency, TF over GST control)
[5]
  binding signal: 1.2 fold enrichment (6-mer frequency, TF over GST control)
[6]
  binding signal: 1.22 fold enrichment (6-mer frequency, TF over GST control)
[7]
  binding signal: 1.14 fold enrichment (6-mer frequency, TF over GST control)
[8]
  binding signal: 1.02 fold enrichment (6-mer frequency, TF over GST control)
[9]
  binding signal: 1.02 fold enrichment (6-mer frequency, TF over GST control)
[10]
  binding signal: 1.03 fold enrichment (6-mer frequency, TF over GST control)
[11]
  binding signal: 1.09 fold enrichment (6-mer frequency, TF over GST control)
[12]
  binding signal: 1.01 fold enrichment (6-mer frequency, TF over GST control)
[13]
  binding signal: 1.01 fold enrichment (6-mer frequency, TF over GST control)
[14]
  binding signal: 1.1 fold enrichment (6-mer frequency, TF over GST control)
